Screening results: PubChem, National Center for Advancing Translational Sciences (NCATS)
An excerpt weighted towards active compounds, which were near 2.8% of everything screened.
IP6K1 inh = IP6K1 kinase inhibition; Q92551; hit rate 0.81% among 140,000; IP6K1 kinase, ADP-Glo luminescence, 2 h; hits give low values; activity change, % (series mostly up to about 58 µM); in the data active = activity change below about -25%
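ADP-Glo luminescence measures ADP made by human IP6K1 during a 2 h RT reaction with ATP/IP6 (mix at 1.3 mM/130 uM); top library doses 57.5 and 19.1 uM final.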
SNCA expr inh = inhibitors of alpha-synuclein (SNCA) gene expression. Potency, µM (titrated, usually from 57.2 µM), most hits filed as inhibitors. AID 1671194. HEK-293 SNCA-luciferase knock-in, luminescence, 24 h. hit rate 0.17% among 140,000; note: nearly all actives have a fitted effect of over 45% in size
HEK293 viab = cell viability loss counter-screen | hit rate 0.12% among 150,000 | Potency, µM (titrated, usually from 57.1 µM), most hits filed as cytotoxic | HEK-293-SNCA-luc viability, GF-AFC fluorescence, 24 h | AID 1671193; note: nearly all actives have a fitted effect of over 30% in size
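Cytotoxicity counterscreen: after 24 h compound treatment of genome-edited SNCA-luciferase HEK-293 cells, live-cell protease substrate GF-AFC read by fluorescence after 30 min; activity scaled between DMSO (0%) and medium-only (-100%), curves Hill-fitted.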
KDM5B inhibitor = KDM5B demethylase inhibition | KDM5B demethylase, FDH-coupled NADH fluorescence (FDH is formaldehyde dehydrogenase) | hit rate 2.6% among 220,000 | Potency, µM (top dose mostly 57.7 µM), actives largely listed as inhibitors; note: nearly all actives have a fitted effect of over 70% in size
Target sequence (Q9UGL1 whole entry, looked up): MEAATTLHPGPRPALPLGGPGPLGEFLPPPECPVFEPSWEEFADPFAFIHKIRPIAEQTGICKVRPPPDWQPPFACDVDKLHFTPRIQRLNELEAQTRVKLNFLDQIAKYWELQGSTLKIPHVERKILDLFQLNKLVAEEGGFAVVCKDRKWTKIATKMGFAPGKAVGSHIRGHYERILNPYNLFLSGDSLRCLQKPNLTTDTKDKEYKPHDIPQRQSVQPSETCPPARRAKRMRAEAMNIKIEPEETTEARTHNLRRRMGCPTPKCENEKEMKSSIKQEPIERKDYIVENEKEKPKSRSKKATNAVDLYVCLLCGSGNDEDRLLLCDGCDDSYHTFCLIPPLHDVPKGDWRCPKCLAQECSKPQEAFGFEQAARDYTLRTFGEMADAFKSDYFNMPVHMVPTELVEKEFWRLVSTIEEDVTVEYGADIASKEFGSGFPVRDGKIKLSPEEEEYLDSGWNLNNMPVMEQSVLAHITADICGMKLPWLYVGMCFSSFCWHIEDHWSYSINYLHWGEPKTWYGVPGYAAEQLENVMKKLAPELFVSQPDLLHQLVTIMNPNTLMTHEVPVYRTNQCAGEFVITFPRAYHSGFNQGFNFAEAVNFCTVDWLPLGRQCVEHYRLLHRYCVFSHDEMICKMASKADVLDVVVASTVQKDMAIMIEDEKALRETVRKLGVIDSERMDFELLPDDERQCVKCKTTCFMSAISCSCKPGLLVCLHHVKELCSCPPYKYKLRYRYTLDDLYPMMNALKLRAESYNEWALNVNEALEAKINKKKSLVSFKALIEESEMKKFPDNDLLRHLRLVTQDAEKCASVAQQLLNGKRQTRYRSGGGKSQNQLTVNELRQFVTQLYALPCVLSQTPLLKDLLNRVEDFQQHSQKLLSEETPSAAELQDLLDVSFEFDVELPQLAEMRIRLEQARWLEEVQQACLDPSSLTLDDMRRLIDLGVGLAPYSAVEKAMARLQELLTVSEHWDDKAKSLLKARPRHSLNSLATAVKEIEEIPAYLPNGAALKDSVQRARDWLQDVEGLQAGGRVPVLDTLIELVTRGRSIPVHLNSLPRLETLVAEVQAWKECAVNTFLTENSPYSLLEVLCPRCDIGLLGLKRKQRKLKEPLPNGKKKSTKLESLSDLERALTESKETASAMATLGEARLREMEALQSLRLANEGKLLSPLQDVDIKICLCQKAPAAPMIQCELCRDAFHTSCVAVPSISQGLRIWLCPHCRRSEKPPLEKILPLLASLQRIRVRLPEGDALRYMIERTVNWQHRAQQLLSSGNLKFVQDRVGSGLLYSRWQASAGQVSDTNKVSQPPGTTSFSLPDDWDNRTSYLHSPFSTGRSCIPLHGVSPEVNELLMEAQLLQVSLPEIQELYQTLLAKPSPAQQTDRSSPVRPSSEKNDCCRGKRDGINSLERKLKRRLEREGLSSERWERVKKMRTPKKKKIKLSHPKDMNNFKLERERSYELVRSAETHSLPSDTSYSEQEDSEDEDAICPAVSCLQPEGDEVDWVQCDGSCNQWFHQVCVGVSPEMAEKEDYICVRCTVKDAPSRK
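Here, H3K4me3 peptide (12.5 µM in substrate mix) is demethylated by KDM5BΔAP, 200 nM final, after 10 min compound exposure. Formaldehyde product is coupled through FDH (0.25 U/mL in mix) to NADH fluorescence; 30-min ΔRFU feeds dose-response curves.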
Large screens that a line does not name were inactive; ! = repeats disagree. Unless noted, calls come from the whole dose curve; as a rule, active = well fitted curve in the direction sought with a large enough effect; inconclusive = small, poorly fitted or top-dose-only effect, or another doubt; inactive = no such curve, though single readings can be large; an effect the other way counts as inactive or inconclusive.

CCC(C)NC(=O)Cc1csc2nc(C)c(-c3cc(C)n(-c4ccc(C)cc4C)n3)c(=O)n12 (centres undefined)	KDM5B inhibitor 28µM
O=C1CC(c2ccccc2)N(C(=O)C2CC2)CCCN(C(=O)c2cc3ccccc3[nH]2)CCN1 (centres undefined)	KDM5B inhibitor inconclusive
Cc1c(-c2ccccc2F)[nH]c2ccc(CNC(=O)CC3CCC(=O)N3)cc12 (centres undefined)	KDM5B inhibitor 32µM
CN(C)C[C@@H]1CN(c2ncccn2)C[C@H]1NC(=O)c1cc(F)ccc1Cl	KDM5B inhibitor 32µM
O=C(NCc1nnc2cc(-c3nc(C4CC4)no3)ccn12)C1CCCCC1	KDM5B inhibitor 28.2µM
NC(=O)COc1ccc(C(=O)N[C@@H]2CN(C(=O)NC3CCCCC3)CCC[C@H]2O)cc1	SNCA expr inh inconclusive
O=Cc1c(Br)cc(Br)c(O)c1Br	none (no result: IP6K1 inh, SNCA expr inh, HEK293 viab)
CCc1nc2nccc(-c3ccc(OC)cc3)n2n1	SNCA expr inh inconclusive, KDM5B inhibitor 22µM
O=C(c1ccccc1Cl)N1CCN(CCCn2nc3n(c2=O)CCCC3)CC1	none (no result: SNCA expr inh, HEK293 viab, KDM5B inhibitor)
CC(=O)Nc1nc2ccccc2n1Cc1ccccc1Cl	none (no result: IP6K1 inh, SNCA expr inh, HEK293 viab)
CN(C)S(=O)(=O)N1CCC(Nc2cccnc2)C1 (centres undefined)	KDM5B inhibitor 8.91µM
NC(=O)C1CCN(c2cc(-c3noc([C@@H]4CCCN4Cc4ccc(F)c(F)c4)n3)ccn2)CC1	KDM5B inhibitor 25µM
CC(NC(=O)CCCc1nc2ccccc2o1)c1ccccc1 (centres undefined)	none (no result: IP6K1 inh, SNCA expr inh, HEK293 viab)
c1ccc(CCN2CCNc3cc(-c4cn[nH]c4)ncc3C2)cc1	HEK293 viab inconclusive, KDM5B inhibitor inconclusive
COc1ccccc1-c1nccc2c(=O)cc(C3=CCOCC3)oc12	KDM5B inhibitor inconclusive
Cc1cc(C)n(CC(=O)N[C@@H]2CN(Cc3ccccc3)C[C@H]2CN(C)C)c(=O)n1	KDM5B inhibitor 8.91µM
COc1ccc(C(=O)N2CCCN(c3cc(-c4ccccc4)[nH]n3)CC2)cc1F	SNCA expr inh inconclusive
CC(C)c1nc2nccc(-c3ccsc3)n2n1	KDM5B inhibitor 25µM
COc1cc(-c2nc(-c3c(C)noc3C)cc3cc(C)oc23)ccn1	KDM5B inhibitor 35.5µM
CN(Cc1ccc(C(=O)NCC(F)(F)F)cc1)C(=O)Cc1cccc(C(F)(F)F)c1	none (no result: IP6K1 inh, SNCA expr inh, HEK293 viab)
O=C([C@@H]1CCCN1c1nccc(Nc2ccccc2Cl)n1)N1CCN(Cc2ccccc2)CC1	none (no result: KDM5B inhibitor)
Cc1nc(-c2ccc(S(=O)(=O)Nc3c(C)cccc3C)cc2)co1	none (no result: IP6K1 inh, SNCA expr inh, HEK293 viab)
COCCNC(=O)c1ccc2c(c1)N(C)C(CC(=O)NCc1ccncc1)CO2 (centres undefined)	KDM5B inhibitor inconclusive
COc1ccc(CCC(=O)N2CCC(Cc3nc(C4CC4)n[nH]3)CC2)cc1	KDM5B inhibitor 20µM
COc1ccc2c(c1)CCc1c-2n[nH]c1C(=O)N1CCc2c(nc3cc(-c4ccccc4)[nH]n3c2=O)C1	KDM5B inhibitor 16µM
Cc1cc(C)cc(-c2ccc(C=O)cc2)c1	KDM5B inhibitor 31.6µM
Cc1cnc(Nc2ccc(N3CCN(C)CC3)cc2)nc1Nc1cccc(S(=O)(=O)NC(C)(C)C)c1	HEK293 viab inconclusive (no result: IP6K1 inh, KDM5B inhibitor)
CC(C)(C)c1ccc(NC(=O)O[C@@H]2CO[C@H]3[C@@H]2OC[C@@H]3Nc2nccc(-c3ccc4c(c3)OCO4)n2)cc1	KDM5B inhibitor 28µM
NC(=O)c1cccc(NC(=O)c2cccc3ncccc23)c1	none (no result: IP6K1 inh, SNCA expr inh, HEK293 viab)
COCCNC(=O)c1ccc2c(c1)N(C)C(CC(=O)N(C)CC(C)C)CO2 (centres undefined)	KDM5B inhibitor 32µM
c1ccc(OCC2CN(Cc3ccncc3)CC23CN(c2ccccc2)C3)cc1 (centres undefined)	KDM5B inhibitor 31.6µM
Cc1noc(C)c1[S+](=O)([O-])NC1CCCN(c2ccc3nnc(-c4ccccc4)n3n2)C1 (centres undefined)	none (no result: SNCA expr inh, HEK293 viab, KDM5B inhibitor)
CCOC(=O)N1CCN(Cc2nc3cc(NC(=O)c4ccccc4[N+](=O)[O-])ccc3n2C(C)C)CC1	none
CC(C)c1ccc(S(=O)(=O)c2cnc(SCC(=O)Nc3ccc4c(c3)OCCO4)[nH]c2=O)cc1	none
COCC(=O)N[C@@H]1CN(Cc2ccncc2)C[C@H]1CN(C)C	KDM5B inhibitor 25µM
COc1ccc(-c2nc(C)nc3c2CN(C(=O)c2ccccn2)CC3)cc1	KDM5B inhibitor 16µM
COCc1nc2nc(-c3ccccc3)c(-c3ccc(OC)nc3)cc2n1C	KDM5B inhibitor 35µM
COc1ccc(-c2cnc(NC(=O)Cc3ccc(F)cc3)c3c2CCO3)cn1	KDM5B inhibitor inconclusive
O=C(c1ccncc1)N1CCC2(CC1)CN(c1ncccn1)CC2CO (centres undefined)	KDM5B inhibitor 22µM
COc1ccc(-c2cn3cc(C(=O)N4CCOCC4)nc3s2)cc1	none (no result: KDM5B inhibitor)
O=C(c1cc(-c2cccnc2)c2nncn2n1)N1CCOCC1	KDM5B inhibitor 89µM
COc1cc2c(cc1OC)C(C[C@H]1CN(C(=O)c3ccc(F)cc3)CC[C@H]1CC(=O)O)=NCC2	none
COCC(=O)Nc1ccc(-c2noc([C@@H]3CCCN3Cc3cc4ccccc4o3)n2)cn1	KDM5B inhibitor 32µM
COc1cc2c(NC3CCN(C(C)C)CC3)nc(N3CCC(F)(F)CC3)nc2cc1OCCCN1CCCC1	HEK293 viab 24µM (no result: SNCA expr inh, KDM5B inhibitor)
O=C(CCC1CCN(S(=O)(=O)c2ccccc2)CC1)NCc1ccc(F)cc1	none
Cc1nc(CCC(=O)NCc2ccc3[nH]c(-c4ccccc4F)c(C)c3c2)n[nH]1	KDM5B inhibitor 25.1µM
O=C(NCCc1ccccc1)c1nc2cccnc2n(C2CC2)c1=O	none (no result: KDM5B inhibitor)
COc1ccc2[nH]c(=O)c(CCC(=O)N(C)CCc3ccccc3)cc2c1	SNCA expr inh inconclusive, KDM5B inhibitor 28µM
O=C(Nc1ccccc1)N1CCC(N2CCN(Cc3ccccn3)C(=O)C2=O)CC1	none (no result: IP6K1 inh, SNCA expr inh, HEK293 viab)
Cc1ccc(Nc2ccnc(N3CCCC(C(=O)N4CCN(Cc5ccccc5)CC4)C3)n2)cc1 (centres undefined)	SNCA expr inh inconclusive (no result: KDM5B inhibitor)
CCC(C(=O)Nc1ccc2c(c1)CN(Cc1ccccc1OC)C(=O)C(C)O2)c1ccccc1 (centres undefined)	none
CC(Cc1ccccc1)NC(=O)C1(c2ccccc2)CCCC1 (centres undefined)	none (no result: IP6K1 inh, SNCA expr inh, HEK293 viab)
CCn1ncc(NC(=O)Cn2ncc3cc(-c4cc(F)ccc4F)ccc32)n1	KDM5B inhibitor 20µM
COC(=O)CSc1cc(C(C)(C)C)c(O)c(C(C)(C)C)c1	none (no result: IP6K1 inh, SNCA expr inh, HEK293 viab)
O=C(NCC1CC1)c1cc(C2CC2)nc2onc(C3CCCN3)c12 (centres undefined)	KDM5B inhibitor 89µM
Cc1cccc(CN2C(=O)c3ccccc3Sc3ccc(C(=O)NCc4ccco4)cc32)c1	none
O=C(N/N=C/c1ccccc1C(F)(F)F)C1CC1	none (no result: IP6K1 inh, SNCA expr inh, HEK293 viab)
CCc1nc2nccc(-c3ccc4c(c3)OCCCO4)n2n1	KDM5B inhibitor 28µM
O=C1CCN(Cc2ccncc2)CCCC(C(=O)NCCCN2CCCc3ccccc32)CCN1 (centres undefined)	KDM5B inhibitor 14µM
COc1ccc(-c2nc(-c3nnn4c3COC(c3ccccc3Cl)C4)no2)cc1OC (centres undefined)	KDM5B inhibitor inconclusive
CC(=O)Oc1ccccc1C(=O)Nc1ccc2c(c1)CN(Cc1ccc(Cl)cc1)C(=O)C(C)O2 (centres undefined)	KDM5B inhibitor 35µM
CCC(=O)N1CCc2c(sc3ncnc(NCc4ccccn4)c23)C1	KDM5B inhibitor 28µM
CCOc1cccc2cc(S(=O)(=O)N3CCCC3)c(=O)oc12	none (no result: IP6K1 inh, SNCA expr inh, HEK293 viab)
